For 13 compounds, AC50 and outcome results are on record in PubChem BioAssay (EPA / NIEHS).

Read-out in experiment [1]: Thrombomodulin, THBD (gene 7056)
The experiment is described as follows: BSK_3C_Thrombomodulin: BioMAP Diversity Plus: 3C Assay for Thrombomodulin Biomarker Activity (AID 2283029). The settings on record: primary human endothelial cells (HUVEC); actives raise or lower the signal. An outline of the steps:
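Thrombomodulin ELISA, human primary HUVEC, 24 h post-dose; data fitted in both directions relative to DMSO.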

Read-out in experiment [2]: Urokinase-type plasminogen activator receptor (uPAR), PLAUR (gene 5329)
Kind of experiment: BSK_4H_uPAR: BioMAP Diversity Plus: 4H Assay for Urokinase-type plasminogen activator receptor (uPAR) Biomarker Activity (AID 2283030). Conditions: primary human endothelial cells (HUVEC); actives raise or lower the signal. An outline of the steps: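 Primary human umbilical vein endothelial cells were exposed to chemical for 24 h before cell-surface uPAR was quantified by ELISA. Activity was fitted bidirectionally against the DMSO negative control baseline.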

Read-out in experiment [3]: Vascular endothelial growth factor receptor 2 (Homo sapiens) (UniProt P35968)
The experiment is described as follows: BSK_4H_VEGFRII: BioMAP Diversity Plus: 4H Assay for Vascular endothelial growth factor receptor 2 (VEGFR2) Biomarker Activity (AID 2283031).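 As to AC50: cell-surface VEGFR2 protein level quantified by ELISA.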 Conditions: primary human endothelial cells (HUVEC); actives raise or lower the signal. An outline of the steps:
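Primary human umbilical vein endothelial cells in the BioMAP 4H system were dosed with test chemical, and 24 h later VEGFRII was measured by ELISA. Activity was fitted bidirectionally against DMSO as negative control and baseline.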

Read-out in experiment [4]: Human Leukocyte Antigen - DR isotype (HLADR), HLA-DRA (gene 3122)
Kind of experiment: BSK_BE3C_HLADR: BioMAP Diversity Plus: BE3C Assay for Human Leukocyte Antigen - DR isotype (HLADR) Biomarker Activity (AID 2283032). The settings on record: primary human bronchial epithelial cells; actives raise or lower the signal. An outline of the steps: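 Signal came from an ELISA for HLA-DR in human bronchial epithelial primary cells harvested 24 h after treatment; gain- and loss-of-signal fitting used DMSO controls as reference.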

Read-out in experiment [5]: Vascular cell adhesion molecule 1 (VCAM1), VCAM1 (gene 7412)
The experiment is described as follows: BSK_4H_VCAM1: BioMAP Diversity Plus: 4H Assay for Vascular cell adhesion molecule 1 (VCAM1) Biomarker Activity (AID 2283033).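 As to outcome: cell-surface VCAM-1 protein measured by ELISA.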 The settings on record: primary human endothelial cells (HUVEC); actives raise or lower the signal. The essentials:
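Endpoint derived from bidirectional fitting against DMSO controls of VCAM-1 ELISA signal in umbilical vein endothelial cells sampled at 24 h following treatment.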

Read-out in experiment [6]: Interferon-gamma inducible Protein 10 (IP10), CXCL10 (gene 3627)
Kind of experiment: BSK_BE3C_IP10: BioMAP Diversity Plus: BE3C Assay for Interferon-gamma inducible Protein 10 (IP10) Biomarker Activity (AID 2283034). Conditions: primary human bronchial epithelial cells; actives raise or lower the signal. An outline of the steps: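 Using primary human bronchial epithelial cultures, the assay captures IP-10 by ELISA one day (24 h) after exposure. Parallel SRB staining of total protein flags overt cytotoxicity. Fits run bidirectionally relative to DMSO.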

Read-out in experiment [7]: Monokine induced gamma interferon (MIG), CXCL9 (gene 4283)
Kind of experiment: BSK_BE3C_MIG: BioMAP Diversity Plus: BE3C Assay for Monokine induced gamma interferon (MIG) Biomarker Activity (AID 2283035).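 As to outcome: MIG protein measured by ELISA in BE3C cultures after 24 h of dosing.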 Conditions: primary human bronchial epithelial cells; actives raise or lower the signal. An outline of the steps:
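ELISA read-out of MIG in human lung bronchial epithelial primary cultures, 24 h post-dosing. Bidirectional curve fit vs DMSO baseline.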

Read-out in experiment [8]: Transforming growth factor beta 1 (TGFb1), TGFB1 (gene 7040)
Kind of experiment: BSK_BE3C_TGFb1: BioMAP Diversity Plus: BE3C Assay for Transforming growth factor beta 1 (TGFb1) Biomarker Activity (AID 2283036;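 as to outcome: TGF-b1 protein level measured by ELISA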). The settings on record: primary human bronchial epithelial cells; actives raise or lower the signal. The essentials:
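In this human primary bronchial epithelial system, an ELISA quantified TGF-b1 one day after dosing. Endpoint changes in either direction were fitted relative to DMSO.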

Read-out in experiment [9]: Plasminogen activator inhibitor-1 (PAI1), SERPINE1 (gene 5054)
Kind of experiment: BSK_BE3C_PAI1: BioMAP Diversity Plus: BE3C Assay for Plasminogen activator inhibitor-1 (PAI1) Biomarker Activity (AID 2283037). Conditions: primary human bronchial epithelial cells; actives raise or lower the signal. An outline of the steps: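 PAI-1 biomarker levels in treated human bronchial epithelial cells are determined by ELISA at 24 h. Both increases and decreases relative to DMSO are fitted.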

Read-out in experiment [10]: urokinase plasminogen activator (uPA), PLAU (gene 5328)
The experiment is described as follows: BSK_BE3C_uPA: BioMAP Diversity Plus: BE3C Assay for urokinase plasminogen activator (uPA) Biomarker Activity (AID 2283038).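 As to outcome: uPA protein level quantified by ELISA in cell cultures; uPA read one day after compound addition.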 Conditions: primary human bronchial epithelial cells; actives raise or lower the signal. An outline of the steps: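 Human primary bronchial epithelial cells were exposed to chemical for 24 h, then uPA levels were measured by ELISA. Responses were fitted bidirectionally against DMSO as negative control and baseline. Parallel SRB staining of total protein gauged overt cytotoxicity.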

Active and inactive are the calls of the source. The calls were made as follows: active = hit-call score of the fitted dose curve at least 0.9, where 1 is the maximum; inactive = score below 0.9.

Take `COC(=O)N(OC)c1ccccc1COc1ccn(-c2ccc(Cl)cc2)n1`: the AC50 in experiment [1] is 3.97 µM (active); in experiment [2], 20 µM (active); in [4] it was 3.97 µM (active); in [6] it was 8.98 µM (active); in experiment [9], 5.65 µM (active). Also, the result in experiment [3], in experiment [5], in experiment [7], in experiment [8] and in experiment [10] was inactive.

Take `COC(=O)c1ccccc1C(=O)OC`: the outcome in [1], in experiment [2], in experiment [3], in experiment [4], in experiment [5] and in experiment [6] was inactive. Besides, the outcome in [7], in [8], in [9] and in [10] was inactive.

Take `CC1COC(Cn2cncn2)(c2ccc(Oc3ccc(Cl)cc3)cc2Cl)O1` (stereo not given): the result in [1], in experiment [3] and in experiment [8] was inactive. For the same compound, the AC50 in experiment [2] was 24.3 µM (active); in experiment [4], 20 µM (active); in [5], 32.2 µM (active); in [6], 31.7 µM (active); in experiment [7], 29.3 µM (active); in [9], 20 µM (active). The AC50 in experiment [10] is 20 µM (active).

As to `CCCCC(CC)COC(=O)c1ccccc1C(=O)OCC(CC)CCCC` (stereo not given), the outcome in experiment [1], in experiment [2], in experiment [3], in experiment [4], in experiment [5] and in experiment [6] was inactive. Also, the outcome in experiment [7], in experiment [8], in experiment [9] and in [10] was inactive.

With `O=C(O)COc1nc(Cl)c(Cl)cc1Cl`, the result in experiment [1], in experiment [2], in experiment [3], in [4], in experiment [5] and in experiment [6] was inactive. The result in [7], in experiment [9] and in experiment [10] was inactive. Besides, the AC50 in experiment [8] is 0.245 µM (active).

Turning to `CC(C)(C)c1ccc(CSc2cnn(C(C)(C)C)c(=O)c2Cl)cc1`, the outcome in experiment [1], in [2], in experiment [5], in experiment [7] and in [10] was inactive. Further, the AC50 was 12.3 µM (active) in experiment [3]; 7.02 µM (active) in experiment [4]; 23.5 µM (active) in [6]; 0.832 µM (active) in experiment [8]; 14.2 µM (active) in experiment [9].

Regarding `CN(C)C(=S)SSC(=S)N(C)C`, the result in experiment [1] and in experiment [3] was inactive. Further, the AC50 was 26.3 µM (active) in [2]; 8.69 µM (active) in experiment [4]; 29.3 µM (active) in [5]; 10.7 µM (active) in [6]; 11.2 µM (active) in experiment [7]; 12.9 µM (active) in [8]. Further, the AC50 in experiment [9] is 27.1 µM (active); in experiment [10] it was 7.75 µM (active).

With `Oc1ccccc1-c1ccccc1`, the result in experiment [1], in experiment [2], in [3], in experiment [4], in experiment [5] and in experiment [6] was inactive. Further, the result in [7], in experiment [8], in experiment [9] and in experiment [10] was inactive.

For the compound `O=C(Nc1ccccc1)Nc1ccnc(Cl)c1`, the results for the AC50 in experiment [1] and in experiment [4] were 1.43 µM (active) and 34.7 µM (active), respectively. For the same compound, the result in experiment [2], in [3], in experiment [5], in experiment [6], in experiment [7] and in [8] was inactive. Besides, the result in experiment [9] and in [10] was inactive.

For `CCOC(=O)C(Cl)Cc1cc(-n2nc(C)n(C(F)F)c2=O)c(F)cc1Cl` (stereo not given), the outcome in experiment [1], in experiment [2], in experiment [3], in experiment [4], in [5] and in experiment [6] was inactive. The result in [7], in experiment [8], in experiment [9] and in experiment [10] was inactive.

Consider `CCOC(=O)CC(SP(=S)(OC)OC)C(=O)OCC` (stereo not given), for which the result in experiment [1], in [2], in [3], in experiment [4], in experiment [5] and in experiment [6] was inactive. Further, the result in experiment [7], in experiment [8], in [9] and in [10] was inactive.

In the case of `N#Cc1cc(Br)c(O)c(Br)c1`, the result in experiment [1], in experiment [3], in experiment [7], in experiment [8] and in [10] was inactive. For the same compound, the AC50 in experiment [2] is 16.9 µM (active); in [4], 11.9 µM (active); in experiment [5], 32 µM (active); in experiment [6] it was 23.5 µM (active); in [9], 12.8 µM (active).

Consider `COP(N)(=O)SC` (stereo not given), for which the outcome in experiment [1], in experiment [2], in experiment [3], in [5], in [6] and in [7] was inactive. Moreover, the result in experiment [8], in experiment [9] and in experiment [10] was inactive. In addition, in [4], the AC50 is 5.27 µM (active).

Broadly, the AC50 is the concentration at which the activity in the assay is half-maximal.
